# Data published in ChEMBL document CHEMBL3988442, “University of Dundee, Small-Polar-MMV Screening Library” (2021).
# Biological target: Shiga toxin 2 (Escherichia coli O157:H7) (UniProt P09385+P09386)
# Assay: E. coli 0.157:H7 Shiga Toxin SOP - stx2 screening assay
# Type: functional
# Parameters: scale not given: direction of the effect not stated beside the values
# Settings: 30 µM
row,SMILES,Percent Effect [%]
1,O=S(=O)(N1CCCC1)N1CCCCC1CCc1ccccc1 (stereo not given),10.8
2,Cc1cccc(OCCC(=O)N(C)CCNS(C)(=O)=O)c1C,6.1
3,Cn1ncc2c1NC(=O)CC2c1ccccc1Cl (stereo not given),6
4,N#Cc1cccc(SCCS(N)(=O)=O)c1,-7.47
5,COc1cc(C(=O)NC(CC(=O)O)c2cccs2)cc(Cl)c1OC (stereo not given),-19.3
6,COc1cc(C)sc1C(=O)N1CCC(Nc2cccnc2)CC1,-50.2
7,Cc1nn(C)c(C)c1C1CCCN1Cc1noc(C2CC2)n1 (stereo not given),16.3
8,COc1cccc(OCC2CCCN(C(=O)c3cnc(C)nc3O)C2)c1 (stereo not given),2.77
9,O=C(CCc1nccs1)N1CCCC(N2CCNC2=O)C1 (stereo not given),-8.24
10,Nc1ncc2c(n1)CN(C1CCCC1)C2=O,-55.7
11,O=C(NCCNc1ncccn1)N1CCCC(C(F)(F)F)C1 (stereo not given),1.25
12,COCc1ccccc1C(=O)NCCCN1CCCC1C(=O)N(C)C (stereo not given),-26.7
13,CC(C)OCCN(C)C(C)c1cccc(S(N)(=O)=O)c1 (stereo not given),-16.4
14,CC(C)c1nccn1C1CCCN(C(=O)c2cnn(C)c2C2CC2)C1 (stereo not given),28.9
15,CC(C)(C)c1n[nH]c(C2CN(C(=O)c3cc(Cl)c[nH]3)CCO2)n1 (stereo not given),0.626
16,Cc1cccc(C(=O)N(C)Cc2cc(Br)cs2)n1,-8.77
17,COc1ccc(CCC(=O)Nc2cccnc2N2CCCC2)cc1Br,28.3
18,Cn1cc(-c2nnn3c2COC(CNCc2nccs2)C3)cn1 (stereo not given),-39.2
19,CC1c2ncc(Cn3cncn3)n2CCN1C(=O)C1CCOCC1 (stereo not given),-10.6
20,CCOCC1CN(Cc2ccoc2)Cc2nn(CC3CC3)cc21 (stereo not given),-16.8
